{
  "source": "the supplement of paper PMC6555819",
  "data": [
    {"test_system": "PPARg homodimer (NR concentration 180 nM)", "assay": "PBM binding z-score (relative to random genomic background probes); higher = stronger binding; sequences stand for … in GC…GCGATTGACAGCGTAGAATGAAGG", "procedure,_shortened": "(§1)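 Regression normalization was applied to scanned fluorescence from custom Agilent 4×180K protein-binding microarrays. Before scanning, arrays were incubated 1 h with ligand-free nuclear receptor dimers, and binding was detected with antibodies against each partner (one per run). Binding z-scores use the random background probes as reference.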", "values": [
      {"sequence": "AATACTGGGTCATCGTAGGCCAGAGTACGCACAG", "PBM binding z-score": 1.67},
      {"sequence": "CAGCCTAGGTCAGGGCCGGTATAGGAGGAACGTT", "PBM binding z-score": 0.324},
      {"sequence": "TAGCCTAGTTCATTGGGCCAGTATAGTACGCATC", "PBM binding z-score": -0.325},
      {"sequence": "ATCGAAAGGTCGAAGTGAGTATAGAGAAAGGGAA", "PBM binding z-score": 1.21},
      {"sequence": "GCTAGTTGGTCAGTAACAGGTCACACACCGGTCG", "PBM binding z-score": 1.45},
      {"sequence": "GCTAGTTGTTCAGTAAAAGGTCACACACCGGTCG", "PBM binding z-score": 3.86},
      {"sequence": "CCGACTGAGGCATAAGGTTACCATAAGCCAGCCC", "PBM binding z-score": 0.366},
      {"sequence": "GATACAGGGTCAGCTAAAGGCCAGAGTATGGAAA", "PBM binding z-score": 2.2},
      {"sequence": "CCGACTGGAGCAAAGGTTACCATACTCAGTACGA", "PBM binding z-score": 0.916},
      {"sequence": "CGTCCAAGGTCAGAGAGGTCAGTGGATGCCGAGT", "PBM binding z-score": 3.71},
      {"sequence": "ACTAGTTGGTCAGCTGAGGTCACCCACAATTCGG", "PBM binding z-score": 3.43},
      {"sequence": "ATCTCTTGGTAAAGTTCAGTGAAAGATCGATAGA", "PBM binding z-score": 1.76},
      {"sequence": "CAAACTAGGTCAAGAGGTCGAAGTCCGCTTCCCG", "PBM binding z-score": 3.87},
      {"sequence": "TAGTCTAGGTCATGCGGGCCAGTATAGTGTCGGC", "PBM binding z-score": 1.27},
      {"sequence": "CCCACTGGGCCAAAGGTCATTGATTCCAATGCTC", "PBM binding z-score": 3.86},
      {"sequence": "ACTAGCAGGCCAAGTTTGGGTCACTCTAACAAAG", "PBM binding z-score": 0.634},
      {"sequence": "CATACAGGGTCAGCTAGTCCAGAGTAGGGACGGC", "PBM binding z-score": 1.92},
      {"sequence": "GCTGCTAGGTCAAATGATGGTCAGCTAAAGCTCG", "PBM binding z-score": 1.73},
      {"sequence": "TGAAAGAGGTTAAAGATCAGGGAACGTGGCGTCG", "PBM binding z-score": 1.36},
      {"sequence": "AGAACGAGGGCAATGAATTGATAGCACGGGTGGC", "PBM binding z-score": -0.139},
      {"sequence": "ATATGTGGGTTACATCCGGGTCATTCAGGCTATG", "PBM binding z-score": 2.37},
      {"sequence": "ATACCAGGGTGATCGTGAGGTCGTTGATACTAAC", "PBM binding z-score": 1.12},
      {"sequence": "TCTAGCAGGCCAGACGGTCACTCAAGAGGTACGG", "PBM binding z-score": -0.417},
      {"sequence": "ACTATTAGTTGAAACGAGGGCAACCGATAGGTTG", "PBM binding z-score": 0.274},
      {"sequence": "GCTGCTAGGTCAACTGATAGTCAGCTAAAGCTCG", "PBM binding z-score": 0.644},
      {"sequence": "GCTAGCGGGCCATTTGGGTCACTCAATGACGGGC", "PBM binding z-score": -0.0904},
      {"sequence": "CCGACTGGGGCTTAAGGTTACCATAAGCCAGCCC", "PBM binding z-score": 0.217},
      {"sequence": "CGAACGAGGGCATGTGTTGATAGCAAATGCCGAT", "PBM binding z-score": 0.123},
      {"sequence": "CAAACTAGGTCAAGGGTCAAAGTCGAGCCAACCA", "PBM binding z-score": 5.23},
      {"sequence": "AGAACGAGGGCAATGAGTTGATAGAACGGGTGGC", "PBM binding z-score": 0.0958},
      {"sequence": "ATCTCTATGTAAAGTTCAGTGAAAGATCGATAGA", "PBM binding z-score": 1.11},
      {"sequence": "GCTTGTAGATCAAGGTTAAGAAAGACTAAGCTAA", "PBM binding z-score": 0.452},
      {"sequence": "GCTATTAGTTGAAGGGGCAACCGAATGATTCTCG", "PBM binding z-score": 1.03},
      {"sequence": "AGTCAAAGTTCACTAGGTACCGTAAGATTCAGCT", "PBM binding z-score": 2.63},
      {"sequence": "TAGCCTAGGTCAGATCGGGCCTGTATACGCTATA", "PBM binding z-score": 0.016},
      {"sequence": "TCATATAGGTAAAGGTGTAAGTCGAACGATATGA", "PBM binding z-score": 0.612},
      {"sequence": "GCGACTGGGGCATCAGCAGGTTACCATAACTTAA", "PBM binding z-score": 0.771},
      {"sequence": "GCAGACAGGTGAAACGCAGGTAAATCAGGGTGGC", "PBM binding z-score": -0.379},
      {"sequence": "CAAACTAGGTCACCGGAAGGTCAAAGTCCGCATG", "PBM binding z-score": 6.37},
      {"sequence": "ACTATTAGTTGACTTAGGGTAACCGATACGACGC", "PBM binding z-score": 0.663}
    ]},
    {"test_system": "PXR:RXRa (NR concentration 270 nM, RXRa partner concentration 90 nM)", "assay": "PBM binding z-score (relative to random genomic background probes); higher = stronger binding; sequences stand for … in GC…GCGATTGACAGCGTAGAATGAAGG", "procedure,_shortened": "as §1", "values": [
      {"sequence": "AATACTGGGTCATCGTAGGCCAGAGTACGCACAG", "PBM binding z-score": 2.44},
      {"sequence": "CAGCCTAGGTCAGGGCCGGTATAGGAGGAACGTT", "PBM binding z-score": 0.229},
      {"sequence": "TAGCCTAGTTCATTGGGCCAGTATAGTACGCATC", "PBM binding z-score": 0.756},
      {"sequence": "ATCGAAAGGTCGAAGTGAGTATAGAGAAAGGGAA", "PBM binding z-score": 2.16},
      {"sequence": "GCTAGTTGGTCAGTAACAGGTCACACACCGGTCG", "PBM binding z-score": 1.85},
      {"sequence": "GCTAGTTGTTCAGTAAAAGGTCACACACCGGTCG", "PBM binding z-score": 4.88},
      {"sequence": "CCGACTGAGGCATAAGGTTACCATAAGCCAGCCC", "PBM binding z-score": 0.286},
      {"sequence": "GATACAGGGTCAGCTAAAGGCCAGAGTATGGAAA", "PBM binding z-score": 2.68},
      {"sequence": "CCGACTGGAGCAAAGGTTACCATACTCAGTACGA", "PBM binding z-score": 1.77},
      {"sequence": "CGTCCAAGGTCAGAGAGGTCAGTGGATGCCGAGT", "PBM binding z-score": 6.17},
      {"sequence": "ACTAGTTGGTCAGCTGAGGTCACCCACAATTCGG", "PBM binding z-score": 5.45},
      {"sequence": "ATCTCTTGGTAAAGTTCAGTGAAAGATCGATAGA", "PBM binding z-score": 2.41},
      {"sequence": "CAAACTAGGTCAAGAGGTCGAAGTCCGCTTCCCG", "PBM binding z-score": 3.56},
      {"sequence": "TAGTCTAGGTCATGCGGGCCAGTATAGTGTCGGC", "PBM binding z-score": 1.58},
      {"sequence": "CCCACTGGGCCAAAGGTCATTGATTCCAATGCTC", "PBM binding z-score": 5.36},
      {"sequence": "ACTAGCAGGCCAAGTTTGGGTCACTCTAACAAAG", "PBM binding z-score": 0.8},
      {"sequence": "CATACAGGGTCAGCTAGTCCAGAGTAGGGACGGC", "PBM binding z-score": 2.36},
      {"sequence": "GCTGCTAGGTCAAATGATGGTCAGCTAAAGCTCG", "PBM binding z-score": 1.82},
      {"sequence": "TGAAAGAGGTTAAAGATCAGGGAACGTGGCGTCG", "PBM binding z-score": 2.29},
      {"sequence": "AGAACGAGGGCAATGAATTGATAGCACGGGTGGC", "PBM binding z-score": 0.372},
      {"sequence": "ATATGTGGGTTACATCCGGGTCATTCAGGCTATG", "PBM binding z-score": 3.72},
      {"sequence": "ATACCAGGGTGATCGTGAGGTCGTTGATACTAAC", "PBM binding z-score": 3.24},
      {"sequence": "TCTAGCAGGCCAGACGGTCACTCAAGAGGTACGG", "PBM binding z-score": -0.727},
      {"sequence": "ACTATTAGTTGAAACGAGGGCAACCGATAGGTTG", "PBM binding z-score": 2.71},
      {"sequence": "GCTGCTAGGTCAACTGATAGTCAGCTAAAGCTCG", "PBM binding z-score": 1.05},
      {"sequence": "GCTAGCGGGCCATTTGGGTCACTCAATGACGGGC", "PBM binding z-score": 0.246},
      {"sequence": "CCGACTGGGGCTTAAGGTTACCATAAGCCAGCCC", "PBM binding z-score": 0.141},
      {"sequence": "CGAACGAGGGCATGTGTTGATAGCAAATGCCGAT", "PBM binding z-score": 0.241},
      {"sequence": "CAAACTAGGTCAAGGGTCAAAGTCGAGCCAACCA", "PBM binding z-score": 5.66},
      {"sequence": "AGAACGAGGGCAATGAGTTGATAGAACGGGTGGC", "PBM binding z-score": 1.47},
      {"sequence": "ATCTCTATGTAAAGTTCAGTGAAAGATCGATAGA", "PBM binding z-score": 1.92},
      {"sequence": "GCTTGTAGATCAAGGTTAAGAAAGACTAAGCTAA", "PBM binding z-score": 0.314},
      {"sequence": "GCTATTAGTTGAAGGGGCAACCGAATGATTCTCG", "PBM binding z-score": -0.209},
      {"sequence": "AGTCAAAGTTCACTAGGTACCGTAAGATTCAGCT", "PBM binding z-score": 4.09},
      {"sequence": "TAGCCTAGGTCAGATCGGGCCTGTATACGCTATA", "PBM binding z-score": 0.238},
      {"sequence": "TCATATAGGTAAAGGTGTAAGTCGAACGATATGA", "PBM binding z-score": 0.127},
      {"sequence": "GCGACTGGGGCATCAGCAGGTTACCATAACTTAA", "PBM binding z-score": -0.0761},
      {"sequence": "GCAGACAGGTGAAACGCAGGTAAATCAGGGTGGC", "PBM binding z-score": -0.152},
      {"sequence": "CAAACTAGGTCACCGGAAGGTCAAAGTCCGCATG", "PBM binding z-score": 5.88},
      {"sequence": "ACTATTAGTTGACTTAGGGTAACCGATACGACGC", "PBM binding z-score": 0.483}
    ]}
  ]
}
